Rows were chosen to be rich in hits. Some 1.2% of all compounds tested hit in one or more screens of this group.
RGS4-Gao reg – modulates binding of RGS4 to human Galphao. P09471. Multiplexed bead flow cytometry; actives lie on both sides. binding response (% of control), % at 10 µM. hit rate 0.33% among 220,000. AID 1415; in the data active means binding response below about 49% or above about 150%; inactive means in between;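 further: fluorescent Galphao activated with aluminum fluoride binding bead-coupled RGS4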
Target sequence (P09471 whole entry, looked up): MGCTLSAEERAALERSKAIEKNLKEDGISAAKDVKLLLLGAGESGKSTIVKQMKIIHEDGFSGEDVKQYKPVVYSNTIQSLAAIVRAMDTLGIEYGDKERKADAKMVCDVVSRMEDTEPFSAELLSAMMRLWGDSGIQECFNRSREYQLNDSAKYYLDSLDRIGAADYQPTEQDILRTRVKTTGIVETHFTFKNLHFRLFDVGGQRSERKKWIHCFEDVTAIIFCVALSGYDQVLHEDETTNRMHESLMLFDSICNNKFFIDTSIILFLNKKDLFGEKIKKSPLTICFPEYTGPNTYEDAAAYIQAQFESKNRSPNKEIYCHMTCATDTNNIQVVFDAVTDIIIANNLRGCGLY
RGS16-Gao – regulators of human RGS16-Galphao interaction. bead-based flow cytometry RGS16-Galphao binding, fluorescence; actives lie on both sides. binding response (% of control), % at 10 µM. hit rate 0.38% among 220,000. AID 1441;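 further: Galphao activated by GDP with aluminum fluoride before binding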
Target sequence (O15492 whole entry, looked up): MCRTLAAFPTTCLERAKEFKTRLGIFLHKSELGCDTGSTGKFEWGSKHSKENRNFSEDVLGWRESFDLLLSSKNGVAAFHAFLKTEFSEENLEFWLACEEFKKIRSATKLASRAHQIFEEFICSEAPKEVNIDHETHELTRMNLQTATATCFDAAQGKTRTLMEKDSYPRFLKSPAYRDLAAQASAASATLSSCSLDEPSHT
Target sequence (P09471 whole entry, looked up): as the sequence (P09471 whole entry, looked up) above
Avidin bead fluor – avidin bead compound fluorescence profile; Avidin beads, compound fluorescence 488/530 nm, flow cytometry; hits give high values; fluorescence (KMESF) at 10 µM; hit rate 0.38% among 220,000; AID 1775; in the data active means fluorescence above about 47
RGS7-Gao reg – regulators of human RGS7-Galphao interaction; binding response (% of control), % at 10 µM; P09471; hit rate 0.35% among 220,000; Multiplexed bead flow cytometry, RGS7-Galphao binding; actives lie on both sides; in the data active means binding response below about 49% or above about 150%; inconclusive means no clear call, values can overlap the other calls; inactive means in between;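 further: fluorescent Galphao held in activated GDP-AlF4 state binding bead-coupled RGS7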
GSH fluor – GSH bead compound fluorescence profile; GSH beads flow cytometry, compound fluorescence 488/530 nm; hits give high values; fluorescence (KMESF) at 10 µM; hit rate 0.25% among 190,000; AID 1776; in the data active means fluorescence above about 89;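 further: glutathione beads carrying GST-tagged Bcl family fusion proteins plus one bare bead set; values are compound well signal with DMSO vehicle wells as background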
RGS8-Gao – modulates binding of RGS8 to human Galphao; response (percent of control binding), % at 10 µM; hit rate 0.34% among 220,000; multiplexed bead flow cytometry; actives lie on both sides; P09471; in the data active means response below about 60% or above about 140%; inactive means in between;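 further: Galphao activated as the GDP aluminium fluoride complex binding bead-coupled RGS8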
RGS-Gao – modulates binding between human RGS4 and Galphao; hit rate 99% among 1,600; RGS4–Galpha-o binding response, % at 10 µM; shares compounds with RGS16-Gao; multiplexed bead flow cytometry, RGS–Galpha-o binding;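 further: fluorescently labeled Galpha-o bound to GDP with aluminium fluoride binding biotinylated RGS beads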
Biotin-avidin – interferes with biotinylated probe binding to avidin beads | shares compounds with RGS16-Gao | streptavidin beads, fluorescein-biotin binding, flow cytometry | inhibition, % at 10 µM | 1,700 tested, under 10 active;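 active means inhibition above 50%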;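 further: median green fluorescence of gated singlet beads compared with DMSO control wells; 0% = DMSO wells and 100% = complete loss of bead fluorescence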
RGS8-Gao single – confirmation of regulators of human RGS8-Galphao interaction; shares compounds with RGS16-Gao; AID 1836; hit rate 3% among 1,700; bead-based flow cytometry RGS8-Galphao binding, fluorescence; actives lie on both sides; binding response (% of control), % at 10 µM; in the data active means binding response below about 72% or above about 130%; inactive means in between;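 further: Galphao activated as GDP AlF4 complex before binding bead RGS8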
RGS7-Gao confirm – RGS7-Galphao interaction regulation, single point confirmation; shares compounds with RGS16-Gao; bead-based flow cytometry RGS7-Galphao binding; actives lie on both sides; response (percent of control binding), % at 10 µM; hit rate 7.8% among 1,700; in the data active means response below about 75% or above about 130%; inactive means in between;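 further: fluorescent Galphao activated with GDP and aluminum fluoride binding bead-coupled RGS7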
RGS16-Gao single – RGS16-Galphao interaction regulation, single point confirmation; bead-based flow cytometry, RGS16-Galphao binding; actives lie on both sides; response (% of control binding), % at 10 µM; shares compounds with RGS16-Gao; hit rate 4% among 1,700; AID 1838; in the data active means response below about 74% or above about 130%; inactive means in between;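 further: Galphao activated as the GDP aluminium fluoride complex binding bead-coupled RGS16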
RGS4-Gao single – RGS4-Galphao interaction regulation, single point confirmation; binding response (% of control), % at 10 µM; AID 1840; shares compounds with RGS16-Gao; hit rate 4% among 1,700; RGS4-Galphao binding, multiplexed bead flow cytometry; actives lie on both sides; in the data active means binding response below about 74% or above about 130%; inactive means in between
RGS19-Gao single – RGS19-Galphao interaction regulation, single point confirmation; bead-based flow cytometry RGS19-Galphao binding; actives lie on both sides; shares compounds with RGS16-Gao; response (percent of control binding), % at 10 µM; hit rate 5% among 1,700; in the data active means response below about 50% or above about 160%; inactive means in between;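 further: 100% = no compound control and 0% = blank background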
An asterisk follows results filed as active; ? = inconclusive; . = not tested or not shown; [ ] = remark or other dose. Unless noted, how the calls were made is not given here.

SMILES	RGS4-Gao reg	RGS16-Gao	Avidin bead fluor	RGS7-Gao reg	GSH fluor	RGS8-Gao	RGS-Gao	Biotin-avidin	RGS8-Gao single	RGS7-Gao confirm	RGS16-Gao single	RGS4-Gao single	RGS19-Gao single
COc1ccc(S(=O)(=O)Nc2nc3ccccc3s2)cc1	100	102	42	99	11	98	.	.	.	.	.	.	.
O=C1NC(=O)/C(=C/c2cccc(O)c2)N1	.	.	.	.	.	.	.	-1	98	95	98	98	95
COc1ccc(Cc2noc(CN(C)CCN3CCc4ccccc4C3)n2)cc1OC	106	105	2	105	13	105	.	.	.	.	.	.	.
CCNC(=S)Nc1cc(OCC)c(NC(=O)c2cccs2)cc1OCC	44*	50	7	36*	6	61	.	-2	101	100	101	101	95
C/C(=N/NC(=O)CNC(=O)c1cccnc1)c1cccc([N+](=O)[O-])c1	99	100	10	98	13	100	.	.	.	.	.	.	.
CC(NCc1cc(Br)ccc1OCC(=O)NCc1ccccc1)c1ccccc1 (centres undefined)	91	95	21	92	12	96	.	.	.	.	.	.	.
CCN(CC)c1nc(N)nc(N(c2ccccc2)c2ccccc2)n1	105	103	73*	155*[activator]	21	99	105*	0	97	63*	89	73*	74
O=C1N/C(=N\c2ccccn2)SC1Cc1ccccc1Cl (centres undefined)	87	86	5	?	.	91	.	.	.	.	.	.	.
COc1ccc(Cl)cc1N(CC(=O)N/N=C/c1ccc(OC(C)C)cc1)S(=O)(=O)c1ccc(C)c([N+](=O)[O-])c1	100	103	12	93	5	104	.	.	.	.	.	.	.
Cc1onc(-c2ccccc2Cl)c1C(=O)NCc1cccs1	101	103	17	102	22	103	.	.	.	.	.	.	.
CSCCC(NC(N)=O)C(=O)NCc1ccccc1Cl (centres undefined)	74	-699*	9	80	10	95	74*	-3	100	99	98	98	91
OCCC1CN(Cc2ccc(Oc3ncccn3)cc2)CCN1C1CCCCC1 (centres undefined)	147	88	159*	?	.	48*	147*	-1	102	100	102	100	97
NS(=O)(=O)c1ccc(CCNS(=O)(=O)c2cccc(C(=O)O)c2)cc1	96	98	8	?	.	99	.	.	.	.	.	.	.
Cc1ccc(CN2CCN(/N=C/c3cccnc3)CC2)cc1	110	260*[activator]	6	110	12	125	110*	3	99	100	99	98	85
CSc1nncc(/C(C)=N/O)n1	96	93	6	98	12	95	.	.	.	.	.	.	.
CCOCCN(C(=O)c1ccccc1Cl)c1cccc(C)c1C	165*[activator]	153	85*	?	.	102	.	0	100	99	99	98	88
COc1ccc(C2CC(c3ccccc3OC(=O)/C=C/c3ccccc3)=NN2C(C)=O)cc1 (centres undefined)	93	97	8	?	.	103	.	.	.	.	.	.	.
CC(C)(C)OC(=O)N1CCC(c2cc(=O)n3[nH]c(-c4ccc(Cl)cc4)cc3n2)CC1	33*	6	0	44*	23	47*	.	-2	102	95	101	99	88
N#CC1=C(N)N(c2ccccc2)C2=C(C(=O)CCC2)C1c1ccsc1 (centres undefined)	96	16*	2	95	52	85	96*	1	102	103	103	108	105
COc1ccc(Cl)cc1NC(=O)C1COc2ccccc2O1 (centres undefined)	102	103	9	103	12	100	.	.	.	.	.	.	.
Nc1ccc(-c2ccc(N)cc2C(F)(F)F)c(C(F)(F)F)c1	118	110	123*	204*[activator]	24	101	118*	-2	101	101	97	97	105
CCOC(=O)/C(=N\Nc1ccccc1)S(=O)(=O)c1ccccc1	.	.	.	.	40	.	.	1	102	99	100	98	101
COCCNC(=O)CN(C(=O)Cn1nnc2ccccc21)c1cc(C)cc(C)c1	110	103	60*	167*[activator]	9	100	110*	0	94	92	94	93	100
COc1ccc(OC(=O)Nc2ccc([N+](=O)[O-])cc2OC)cc1	39*	34	1	?	.	48*	.	0	104	106	106	107	108
O=[N+]([O-])c1ccc(/C=N/n2c(COc3ccccc3)n[nH]c2=S)cc1	102	103	17	104	6	103	.	.	.	.	.	.	.
CCCc1nc2ccc(NC(=O)NCCC(=O)OCC)cc2c(=O)n1Cc1ccc(Cl)cc1	89	8.6*	3	85	16	69	89*	0	103	100	103	102	103
O=C(NCCc1ccccc1F)/C(=C/c1cccnc1)NC(=O)c1ccccc1	101	78	6	97	13	96	.	.	.	.	.	.	.
COc1ccc(CCN2C(=S)N(C)C(=O)C2CC(=O)Nc2ccc(F)cc2)cc1 (centres undefined)	98	102	5	?	.	98	.	.	.	.	.	.	.
O=C(Nc1cnccn1)Nc1ccc(Cl)cc1Cl	.	.	.	.	9	.	.	1	95	92	96	97	99
COC(=O)c1cc(C(=O)NCCC(C)C)cc([N+](=O)[O-])c1	99	101	10	101	10	100	.	.	.	.	.	.	.

High-throughput results: PubChem, NMMLSC
